The values that follow come from PubChem BioAssay (NCATS).

Records with an inconclusive call do not appear. The source made the active and inactive calls. Unless noted, the call rests on the fitted dose curve; in most records, active means well fitted curve in the direction sought with a large enough effect; inconclusive means small, poorly fitted or top-dose-only effect, or another doubt; inactive means no such curve, though single readings can be large; an effect the other way counts as inactive or inconclusive.

Assay [1] can be described thus: Quantitative High-Throughput drug screen in 47 multiple myeloma cell lines against the NCATS MIPE library collection: KMS34_JCRB cell viability assay (AID 1918985). Further: nearly all actives have a fitted effect of over 40% in size. Put shortly:
(§1)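 500 cells/well per myeloma line exposed to pinned MIPE 4.0 compounds for 48 h at 37 °C, 5% CO2. Viability read as ATP by CellTiter-Glo luminescence, normalised to DMSO-only (100%) and media-only (0%) wells.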

The nature of assay [2]: Quantitative High-Throughput drug screen in 47 multiple myeloma cell lines against the NCATS MIPE library collection: OCIMY5_PLB cell viability assay (AID 1918988). Further: nearly all actives have a fitted effect of over 65% in size. Further: potency means the concentration at half of the fitted maximal effect. The essentials: as §1
A short description of assay [3]: Quantitative High-Throughput drug screen in 47 multiple myeloma cell lines against the NCATS MIPE library collection: OPM1_PLB cell viability assay (AID 1918989). Further: nearly all actives have a fitted effect of over 40% in size. Further: potency means the concentration at half of the fitted maximal effect. Put shortly:
as §1

Assay [4] in a line: Quantitative High-Throughput drug screen in 47 multiple myeloma cell lines against the NCATS MIPE library collection: XG6_PLB cell viability assay (AID 1919865). Further: nearly all actives have a fitted effect of over 40% in size. Put shortly:
as §1

Assay [5] is described as follows: Quantitative High-Throughput drug screen in 47 multiple myeloma cell lines against the NCATS MIPE library collection: XG1_PLB cell viability assay (AID 1919866). Further: nearly all actives have a fitted effect of over 35% in size. Put shortly: as §1
The nature of assay [6]: Quantitative High-Throughput drug screen in 47 multiple myeloma cell lines against the NCATS MIPE library collection: VP6_DJ cell viability assay (AID 1919867). Further: nearly all actives have a fitted effect of over 40% in size. Further: potency means the concentration at half of the fitted maximal effect. Put shortly:
as §1

Assay [7] in a line: Quantitative High-Throughput drug screen in 47 multiple myeloma cell lines against the NCATS MIPE library collection: PE2_PLB cell viability assay (AID 1919869). Further: nearly all actives have a fitted effect of over 35% in size. Further: potency means the concentration at half of the fitted maximal effect. Put shortly: as §1
A short description of assay [8]: Quantitative High-Throughput drug screen in 47 multiple myeloma cell lines against the NCATS MIPE library collection: OPM2_DSMZ cell viability assay (AID 1919872). Further: nearly all actives have a fitted effect of over 30% in size. The essentials:
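CellTiter-Glo luminescence (ATP) after 48 h compound exposure, 37C/5% CO2; 500 cells/well; MIPE 4.0 approved/investigational drugs pinned in; DMSO = 100%, media only = 0% viability.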

Assay [9] in a line: Quantitative High-Throughput drug screen in 47 multiple myeloma cell lines against the NCATS MIPE library collection: KMS11_JCRBsus cell viability assay (AID 1919873). Further: nearly all actives have a fitted effect of over 50% in size. Further: potency means the concentration at half of the fitted maximal effect. Put shortly:
as §1

A short description of assay [10]: qHTS profiling for inhibitors of Plasmodium falciparum proliferation (AID 504749).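 Further: 0% = DMSO vehicle and full inhibition = artemisinin control; nearly all actives have a fitted effect of over 60% in size.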 Particulars: P. falciparum in erythrocytes, SYBR Green DNA, 72 h. Put shortly:
(§2)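 P. falciparum-infected erythrocytes (0.3% parasitemia, 2.5% hematocrit) incubated with compound 72 h at 37 C, 5% CO2. Parasite DNA detected by SYBR Green after lysis, overnight at room temperature; normalised to 0.29 uM artemisinin and DMSO.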

Assay [11] deals with 3D7. Described as above. Particulars: P. falciparum in erythrocytes, SYBR Green DNA, 72 h; series mostly up to 28.7 µM. The essentials:
as §2

The nature of assay [12]: Quantitative High-Throughput drug screen in 47 multiple myeloma cell lines against the NCATS MIPE library collection: UTMC2_PLB cell viability assay (AID 1919868). Further: nearly all actives have a fitted effect of over 55% in size. Further: potency means the concentration at half of the fitted maximal effect. The note with it: CellTiter-Glo ATP luminescence, 48 h; viability (% of DMSO control): at 45.8 µM (top of the series) unless noted. Put shortly: as §1
The nature of assay [13]: Quantitative High-Throughput drug screen in 47 multiple myeloma cell lines against the NCATS MIPE library collection: PCM6_Riken cell viability assay (AID 1919870). Further: nearly all actives have a fitted effect of over 30% in size. The essentials: as §1
The nature of assay [14]: Quantitative High-Throughput drug screen in 47 multiple myeloma cell lines against the NCATS MIPE library collection: RPMI8226_ATCC cell viability assay (AID 1919871). Further: nearly all actives have a fitted effect of over 30% in size. Further: potency means the concentration at half of the fitted maximal effect. The essentials:
as §1

Assay [15] is described as follows: qHTS drug screen for cell cycle checkpoint inhibitors in PARPi-resistant BRCA-mutant ovarian cancer cell lines. (AID 1963452; calls by dose curve). The note with it: PEO1/OlaR viability, CellTiter-Glo luminescence, 96 h, stronger effect = lower value. Put shortly:
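PEO1, PEO4 and PEO1/OlaR ovarian cancer cells, 600 per well, exposed 96 h at 37C to a dilution series. Viability read by CellTiter-Glo luminescence, normalized to DMSO and empty wells; activity summarized as Z-AUC.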

The nature of assay [16]: qHTS for identification of novel therapeutic agents for treatment of microphthalmiaassociated transcription factor (MiT) renal cell carcinoma (RCC) (AID 1963991).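 Further: curves scaled with 100% = DMSO viability and 0% = empty wells.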 Particulars: CellTiter-Glo, 48 h, stronger effect = lower value. The essentials: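 UOK109/UOK124/UOK145 (TFE3 fusions, three partners); 500 cells/well; MIPE v4.0, 1912 cpds, 11 conc.; 48 h, 37 C; CellTiter-Glo, 15 min RT; lum. Norm.: DMSO 100%, empty 0%.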

The nature of assay [17]: Quantitative High-Throughput drug screen in 47 multiple myeloma cell lines against the NCATS MIPE library collection: KMS28BM_JCRB cell viability assay (AID 1919874). Further: nearly all actives have a fitted effect of over 35% in size. Further: potency means the concentration at half of the fitted maximal effect. The essentials:
as §1

The nature of assay [18]: Quantitative High-Throughput drug screen in 47 multiple myeloma cell lines against the NCATS MIPE library collection: U266_ATCC cell viability assay (AID 1919864). Further: nearly all actives have a fitted effect of over 35% in size. Further: potency means the concentration at half of the fitted maximal effect. Put shortly:
as §1

Assay [19] is described as follows: Quantitative High-Throughput drug screen in 47 multiple myeloma cell lines against the NCATS MIPE library collection: OCIMY7_PLB cell viability assay (AID 1918987). Further: potency means the concentration at half of the fitted maximal effect; nearly all actives have a fitted effect of over 65% in size. The essentials: as §1
Assay [20] in a line: Quantitative High-Throughput drug screen in 47 multiple myeloma cell lines against the NCATS MIPE library collection: SKMM1_PLB cell viability assay (AID 1919863). The note with it: SKMM1 myeloma viability, CellTiter-Glo ATP, 48 h; viability: stronger effect = lower value. The essentials:
as §1

Where [21] appears, read: at 28.7 µM (top of the series), parasite line A.
[22] abbreviates: at 28.7 µM (top of the series), parasite line B.
Setting [23] is: measured here: PEO1 parental Z-AUC.
Setting [24] is: TFE3-RCC UOK109 viability, measured here: UOK109 Z-AUC.
Where [25] appears, read: TFE3-RCC viability, measured here: UOK124 Z-AUC.
Setting [26] is: TFE3-RCC viability, measured here: UOK145 Z-AUC.

On to `CC1(C)O[C@@H]2C[C@@H]3[C@H]4C[C@@H](F)C5=CC(=O)C=C[C@]5(C)[C@@]4(F)[C@@H](O)C[C@]3(C)[C@]2(C(=O)CO)O1`, for which the Potency entry in [1], in assay [4], in assay [5], in assay [6], in assay [8] and in assay [11] was “inactive” each time. Further, the Potency in assay [2] is 0.0166 µM (active); in assay [3], 0.0187 µM (active); in [7], 1.18 µM (active); in assay [9], 0.0042 µM (active). Moreover, the results for the activity, negative = inhibition in [10] (setting [21]) and in assay [10] (setting [22]) were 4.83% (inactive) and 2.94% (inactive), respectively.
As to `O=c1[nH]c(=O)n(C2CCCO2)cc1F` (stereo not drawn), the Potency result in assay [1], in [3], in [6], in assay [12], in assay [7] and in assay [13] was “inactive” each time. Further, the Potency result in assay [14], in assay [8], in assay [9] and in [11] was “inactive” throughout. For the same molecule, the Potency in assay [2] was 42.9 µM (active). In addition, the Z-AUC is 1.33 (inactive) in assay [15], 1.12 in assay [15] (setting [23]) and 0.998 in assay [15] (measured here: PEO4 Z-AUC). The z-score in assay [16] (setting [24]) stood at 0.952; in assay [16] (setting [25]) it was 1.45; in assay [16] (setting [26]) it was 0.901. Moreover, the figures for the activity, negative = inhibition in assay [10] (setting [21]) and in assay [10] (setting [22]) were 8.19% (inactive) and 12.8% (inactive), respectively.
With `CC(=O)OCCN1C(=O)c2c(C)nc3ccc(S(=O)(=O)N4CCOCC4)cc3c2C1=O`, the Potency entry in assay [1], in assay [2], in assay [3], in [4], in [5] and in [7] was “inactive” in each case. Besides, the Potency entry in [14], in assay [8], in [9] and in assay [17] was “inactive” each time. In addition, the figures for the Z-AUC in assay [15], in assay [15] (setting [23]) and in [15] (measured here: PEO4 Z-AUC) were 1.23 (inactive), 1.34 and 1.26, respectively.
On to `C[C@H]1C[C@@H]2[C@@H]([C@@H](O)C[C@@]3(C)[C@H]2CC[C@]3(O)C(=O)CO)[C@@]2(C)C=CC(=O)C=C12`, for which the Potency entry in [1], in assay [3], in [18], in assay [4], in [5] and in [7] was “inactive” throughout. The Potency result in assay [8], in assay [17] and in [11] was “inactive” throughout. The Potency in [9] was 0.105 µM (active). For the same molecule, the z-score in assay [16] (setting [24]) turned out to be 0.15; in [16] (setting [25]) it was 0.208; in assay [16] (setting [26]), 0.428. In addition, the activity, negative = inhibition in assay [10] (at 12.8 µM (top of the series), parasite line A) was -0.344% (inactive); in [10] (at 12.8 µM (top of the series), parasite line B), -25.6% (inactive).
As for `CC(O)C1C(=O)N2C(C(=O)O)=C(SC3CNC(C(=O)N(C)C)C3)C(C)C12` (stereo not drawn), the Potency result in assay [1], in assay [3], in [4], in [5], in assay [12] and in [7] was “inactive” each time. For the same molecule, the Potency entry in [9] and in assay [17] was “inactive” in each case. For the same molecule, in assay [6], the Potency is 2.64 µM (active). For the same molecule, the z-score in [16] (setting [24]) worked out at 0.648; in assay [16] (setting [25]) it was 0.116; in assay [16] (setting [26]) it was 0.637.
For the molecule `CCCCCN(CCC12CC3CC(CC(C3)C1)C2)C(=O)NCCCc1ccncc1`, the Potency is 16.6 µM (active) in [19]; 14.8 µM (active) in [2]; 23.5 µM (active) in assay [20]; 14.8 µM (active) in assay [18]; 18.7 µM (active) in assay [12]; 20.9 µM (active) in assay [14]. Further, the Potency in [9] is 16.6 µM (active); in assay [17], 8.33 µM (active). In addition, in assay [8], the Potency result was “inactive”. Also, the Z-AUC in [15] was -0.0878 (inactive); in assay [15] (setting [23]) it was 0.162; in assay [15] (measured here: PEO4 Z-AUC) it was -0.141.
